Bioassay records from PubChem.
RecA splice inh: Mtb RecA intein splicing inhibitors, primary screen, biochemical, fluorescence, HTS | Protein RecA (Mycobacterium tuberculosis (strain ATCC 25618 / H37Rv)), P9WHJ3 | AID 2221, 2009 | 0.75% of 290,000 active | cell-free RecA intein splicing | inhibition, % (test concentration not listed); in the data active means inhibition above about 30%
PriA SSB inh: inhibitors of Klebsiella pneumoniae PriA binding to SSB C-terminal tail, primary screen, biochemical, AlphaScreen. AID 1272365, 2023. inhibition, % at 33 µM. 0.6% of 430,000 active. PriA–SSB C-terminal tail interaction (Klebsiella pneumoniae). AlphaScreen SSBct-PriA binding, biotinylated peptide; in the data active means inhibition mostly above about 37%, no sharp cut-off; inactive means mostly below about 20%
VHR inh abs: VHR1 phosphatase inhibitors, primary screen, biochemical, absorbance, uHTS; Dual specificity protein phosphatase 3 (Homo sapiens), P51452; recombinant VHR phosphatase, pNPP absorbance; inhibition, % at 13.3 µM; 0.52% of 290,000 active; in the data active means inhibition above about 50%
Target sequence (P51452 whole entry, looked up): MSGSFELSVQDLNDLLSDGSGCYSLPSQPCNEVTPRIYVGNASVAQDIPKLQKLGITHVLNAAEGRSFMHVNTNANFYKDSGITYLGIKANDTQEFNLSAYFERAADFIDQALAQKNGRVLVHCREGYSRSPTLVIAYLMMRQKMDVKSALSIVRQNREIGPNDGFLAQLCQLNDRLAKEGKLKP
SARS 3CLpro inh: SARS-CoV 3CLpro protease inhibitors, primary screen, biochemical, quenched FRET; 0.14% of 290,000 active; Replicase polyprotein 1ab (Severe acute respiratory syndrome coronavirus), P0C6X7; recombinant SARS-CoV 3CLpro, quenched FRET peptide cleavage; inhibition, % at 6 µM; in the data active means inhibition above about 12%
CCHF vOTU inh-1: CCHFV vOTU protease inhibitors, primary screen, biochemical, Pep-AMC substrate, fluorescence; Crimean-Congo hemorrhagic fever virus L polyprotein viral ovarian tumor (vOTU) protease …; inhibition, % at 11.5 µM; 0.55% of 370,000 active; AID 651958, 2012
CCHF vOTU inh-2: CCHFV vOTU protease inhibitors, confirmation, biochemical, Pep-AMC substrate, fluorescence; shares compounds with CCHF vOTU inh-1; AID 686976, 2013; Recombinant CCHFV vOTU; inhibition, % at 11.5 µM; 17% of 1,900 active
Numbers stand for hits. Sampled rows, rich in hits. Any-hit rate of the full collection: about 1.7%. Unless noted, no stated cut-off is given here; in the data, active means inhibition above about 30%; inactive means the rest.

Results for O=C1CC(N2CCN(c3ccccn3)CC2)C(=O)N1CC(c1ccccc1)c1ccccc1 (stereo not drawn) ?
RecA splice inh: inactive; PriA SSB inh: inactive; VHR inh abs: inactive; SARS 3CLpro inh: inactive; CCHF vOTU inh-1: 37.9; CCHF vOTU inh-2: inactive

Results for Cc1ccc(S(=O)(=O)N2C(c3ccc(Cl)c(Cl)c3)CC=C(C(=O)O)C2c2ccc(Cl)cc2)cc1 (stereo not drawn) ?
CCHF vOTU inh-1: 35; CCHF vOTU inh-2: inactive

Results for COc1ccc2c(c1)Cc1sc(NC(=O)c3ccco3)nc1-2 ?
PriA SSB inh: inactive; VHR inh abs: inactive; SARS 3CLpro inh: inactive; CCHF vOTU inh-1: 104.6; CCHF vOTU inh-2: inactive

How did O=C(CSc1n[nH]c(=O)c2cc(-c3ccco3)nn12)Nc1ccc(Cl)c(C(F)(F)F)c1 do in these assays?
PriA SSB inh: inactive

Results for COc1cc(N)c2ncccc2c1OC ?
PriA SSB inh: inactive; CCHF vOTU inh-1: 40.0; CCHF vOTU inh-2: inactive

Results for CCCCn1c(N)c(N(CCC(C)C)C(=O)CC2CCCCC2)c(=O)[nH]c1=O ?
RecA splice inh: inactive; PriA SSB inh: inactive; CCHF vOTU inh-1: inactive

How did CCOc1ccccc1NC(=O)N1CC(S(=O)(=O)c2ccc(Cl)cc2)C1 do in these assays?
PriA SSB inh: inactive

What do the screens show for `CC(=O)[C@@H]1[C@@H](C(=O)c2ccccc2)[C@]2(C(=O)Nc3ccccc32)[C@H]2C=Cc3cc(F)ccc3N12`?
RecA splice inh: inactive; PriA SSB inh: inactive; VHR inh abs: inactive; SARS 3CLpro inh: inactive; CCHF vOTU inh-1: inactive

Results for COc1cc(NC(C)CCCNC(C)C)c2ncccc2c1OC (stereo not drawn) ?
PriA SSB inh: inactive; CCHF vOTU inh-1: inactive

What do the screens show for `CC(=O)c1ccccc1NS(=O)(=O)c1cccc2nonc12`?
RecA splice inh: inactive; PriA SSB inh: inactive; VHR inh abs: inactive; SARS 3CLpro inh: inactive; CCHF vOTU inh-1: inactive

Results for CCOc1ccc(NC(=O)c2cccc([N+](=O)[O-])c2)c([N+](=O)[O-])c1 ?
PriA SSB inh: inactive

What do the screens show for `Cc1ccc(S(=O)(=O)N2[C@@H](c3ccc(Cl)cc3)C(C(=O)O)=CC[C@H]2c2ccc(Cl)c(Cl)c2)cc1`?
PriA SSB inh: inactive; CCHF vOTU inh-1: 33; CCHF vOTU inh-2: inactive

What do the screens show for `COC(=O)[C@]12C[C@H](CC(=O)NCc3cccc(C(F)(F)F)c3)C(=O)N(Cc3ccc(Cl)cc3Cl)C1=C[C@H](C1CCCC1)O[C@@H]2C`?
CCHF vOTU inh-1: 32; CCHF vOTU inh-2: inactive

How did Cc1ccn2cc(-c3ccc(NS(=O)(=O)c4ccc5ccccc5c4)cc3)nc2n1 do in these assays?
PriA SSB inh: inactive

How did COc1ccc(C(C)=O)c2c(O)cccc12 do in these assays?
RecA splice inh: inactive; PriA SSB inh: inactive; VHR inh abs: inactive; SARS 3CLpro inh: inactive; CCHF vOTU inh-1: 30.6; CCHF vOTU inh-2: inactive

How did NC1=C(Cl)C(=O)c2ccc(S(N)(=O)=O)cc2C1=O do in these assays?
PriA SSB inh: inactive; CCHF vOTU inh-1: 103; CCHF vOTU inh-2: 99

How did CCOC(=O)COc1ccc(S(=O)(=O)N2CCN(c3ccc(OC)cc3)CC2)cc1 do in these assays?
RecA splice inh: inactive; PriA SSB inh: inactive; VHR inh abs: inactive; SARS 3CLpro inh: inactive; CCHF vOTU inh-1: 30; CCHF vOTU inh-2: inactive

How did Cc1ccc(S(=O)(=O)n2cnc3cc([N+](=O)[O-])ccc32)cc1C do in these assays?
RecA splice inh: inactive; PriA SSB inh: inactive; VHR inh abs: inactive; SARS 3CLpro inh: inactive; CCHF vOTU inh-1: inactive

How did O=c1c2cnn(C3CCS(=O)(=O)C3)c2ncn1Cc1ccc(Cl)c(Cl)c1 (stereo not drawn) do in these assays?
PriA SSB inh: inactive

How did COC(=O)[C@]12C[C@H](CC(=O)N3CCOCC3)C(=O)N(CCC3=CCCCC3)C1=C[C@H](C(C)(C)C)O[C@@H]2C do in these assays?
CCHF vOTU inh-1: 30; CCHF vOTU inh-2: inactive

What do the screens show for `Cc1cc(C(=O)O)ccc1-n1c(C)cc(/C=C(/C#N)C(=O)Nc2ccccc2)c1C`?
RecA splice inh: inactive; PriA SSB inh: inactive; VHR inh abs: inactive; SARS 3CLpro inh: inactive; CCHF vOTU inh-1: 33.4; CCHF vOTU inh-2: inactive

Results for Cc1cc([N+](=O)[O-])c2[nH]c(C(=O)NN=Cc3ccccc3C(=O)O)c(-c3ccccc3)c2c1 ?
PriA SSB inh: inactive

Results for COc1ccc(CNC(=O)c2sc(=O)n(Cc3cc(Cl)ccc3OC)c2C)cc1 ?
CCHF vOTU inh-1: inactive

How did Nn1cnnc1N/N=C/c1cc(Br)cc(Br)c1O do in these assays?
RecA splice inh: inactive; VHR inh abs: inactive; SARS 3CLpro inh: inactive; CCHF vOTU inh-1: 104.3; CCHF vOTU inh-2: inactive

How did Cc1ccc(NCCc2ccc(C)nc2)cc1 do in these assays?
RecA splice inh: inactive; PriA SSB inh: inactive; VHR inh abs: inactive; SARS 3CLpro inh: inactive; CCHF vOTU inh-1: inactive

How did COCCCn1c(N)c(C(=O)Nc2sc3c(c2C(=O)OC)CCCC3)c2nc3ccccc3nc21 do in these assays?
RecA splice inh: inactive; PriA SSB inh: inactive; VHR inh abs: inactive; SARS 3CLpro inh: inactive; CCHF vOTU inh-1: 34.8; CCHF vOTU inh-2: inactive

What do the screens show for `O=C(c1ccco1)[C@@H]1[C@@H]2C(=O)N(c3ccc(Br)cc3)C(=O)[C@@H]2C2c3ccccc3C=CN21` (stereo partly drawn)?
PriA SSB inh: inactive; VHR inh abs: inactive; SARS 3CLpro inh: inactive; CCHF vOTU inh-1: 93; CCHF vOTU inh-2: 84

What do the screens show for `COC(=O)[C@]12C[C@H](CC(=O)N3CCC(c4ccccc4)CC3)C(=O)N(Cc3ccc4c(c3)OCO4)C1=C[C@H](C(C)(C)C)O[C@@H]2C`?
CCHF vOTU inh-1: 30; CCHF vOTU inh-2: inactive

How did CC(=O)Nc1cc2c(c([N+](=O)[O-])c1C)C(C)(C)CC2(C)C do in these assays?
PriA SSB inh: inactive; CCHF vOTU inh-1: inactive

What do the screens show for `O=S(=O)(NCCNc1ccc(Nc2cccnc2)nn1)c1ccccc1C(F)(F)F`?
PriA SSB inh: inactive

What do the screens show for `CN(C)c1ccc2cc(S(=O)(=O)O)cc(O)c2c1`?
PriA SSB inh: inactive; CCHF vOTU inh-1: 38.2; CCHF vOTU inh-2: inactive

Results for O=C(C[n+]1ccccc1)N/N=C/c1cc(Br)cc(Br)c1O ?
RecA splice inh: inactive; VHR inh abs: inactive; SARS 3CLpro inh: inactive

Results for COC(=O)C1=C(C)N(Cc2cccc(C(F)(F)F)c2)C(=NCc2ccc(C(F)(F)F)cc2)NC1c1ccc(C(F)(F)F)cc1 (stereo not drawn) ?
CCHF vOTU inh-1: 40; CCHF vOTU inh-2: inactive

How did CCOC(=O)C(=CNc1cc(C)nn1-c1ccc(C)cc1)C(=O)OCC do in these assays?
RecA splice inh: inactive; PriA SSB inh: inactive; VHR inh abs: inactive; SARS 3CLpro inh: inactive; CCHF vOTU inh-1: 30; CCHF vOTU inh-2: inactive

What do the screens show for `CCCN1CCCc2cc(CCNC(=O)C(=O)Nc3ccc(OC)c(Cl)c3)ccc21`?
PriA SSB inh: inactive

Results for Cc1cc(OCc2cc(C(=O)N(C)Cc3nonc3C)no2)cc(C)c1Cl ?
RecA splice inh: inactive; PriA SSB inh: inactive; VHR inh abs: inactive; SARS 3CLpro inh: inactive; CCHF vOTU inh-1: 31; CCHF vOTU inh-2: inactive

Results for Cn1nnc2cc(NC(=O)N3CCN(c4ccccn4)CC3)ccc21 ?
RecA splice inh: inactive; PriA SSB inh: inactive; VHR inh abs: inactive; SARS 3CLpro inh: inactive; CCHF vOTU inh-1: inactive
